# Test results published in PubChem BioAssay AID1345083 (National Center for Advancing Translational Sciences (NCATS), 2018).
# Out of some 94,000 compounds screened, about 6,200 (6.6%) were called active. About 31% were inconclusive and are not listed. This excerpt belongs to a sample that is enriched for actives. Unmarked numbers belong to inactive results. Calls come from the whole dose curve; as a rule, active = well fitted inhibition curve with a large enough effect; inconclusive = small, poorly fitted or top-dose-only effect; inactive = flat fitted curve, though single readings scatter.
# Experiment: Cytotoxic Profiling in HEK 293 Cell Line of Diverse Libraries Using Quantitative High-Throughput Screening; note: nearly all actives have a fitted effect of over 60% in size
# Conditions: HEK 293 viability, ATP luminescence (CellTiter-Glo), 48-72 h; series mostly up to 115 µM; activity change, negative = cytotoxicity: at the top concentration
# Outline: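 Cytotoxicity was scored by loss of ATP-coupled luminescence (CellTiter-Glo) in HEK 293 cells. Compound treatment ran 48 or 72 hr at 37 degree Celsius, 5% CO2, 95% humidity.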
# % is set by controls: 0 for no effect and ±100 for the full control effect; potency is the fitted concentration of half-maximal effect.
SMILES,"activity change, negative = cytotoxicity",Potency,outcome
COC(=O)N1CCC2(CC1)C(=NC1CCCC1)NC(=O)N2c1cc(F)cc(F)c1,-4.97%,–,–
O=C(c1cccc(O)c1)N1CCNc2cnc(Nc3cccc(F)c3)nc2C1,–,100 µM (active),–
CN(C)C(=O)N1CCCC(C(=O)N2CCC(N3Cc4cccn4C3=O)CC2)C1 (configuration not stated),-6.08%,–,–
COc1ccc(Nc2ccc3c(n2)CN(Cc2ccccc2C)C(=O)CO3)cn1,–,100 µM (active),–
O=C(COc1ccc(F)cc1)N1CCC2(CC1)NCCc1c2[nH]c2ccccc12,–,44.7 µM (active),–
CC(=O)N1CCc2[nH]cnc2C12CCN(C(=O)c1ccc(C)c(C)c1)CC2,-17.9%,–,–
NC1CCCCN(C(=O)c2ccc3n[nH]nc3c2)C1 (configuration not stated),-10.8%,–,–
COC[C@@H]1CN(Cc2c(C)n[nH]c2C)C[C@H]1c1nc(C)no1,–,–,inactive
COc1ccc(S(=O)(=O)N2CCC(N(C(=O)C3CC3)C3CCOCC3)CC2)cc1,0.262%,–,–
COc1cc(C(=O)N2CCCN(S(C)(=O)=O)c3ccccc32)cc(OC)c1OC,-13.2%,–,–
C=CCN(C)c1nc(C)nc2c1CCN(C(=O)N1CCOCC1)CC2,2.16%,–,–
CC(=O)N1CCN(c2cc(-c3noc([C@@H]4CCCN4Cc4ccccc4)n3)ccn2)CC1,–,70.8 µM (active),–
O=C1NCCC[C@@H]1NC(=O)[C@H]1CN(C(=O)CS(=O)(=O)c2ccccc2)CCN1C(=O)C1CCCCC1,-0.313%,–,–
O=C(CCCc1ccccc1)NCCC1CCN(C(=O)Nc2cc(F)cc(F)c2)CC1,-10.7%,–,–
COCC(=O)N1CCC(C(=O)N2CCCC(c3nc4ncccc4[nH]3)C2)CC1 (configuration not stated),–,–,inactive
Cc1ccc([S+](=O)([O-])N2CCN(C(=O)c3nc4cccnc4n(C4CCCC4)c3=O)CC2)cc1,–,39.8 µM (active),–
c1cc(CN2CCOC[C@H]2c2ncc(-c3ccncc3)[nH]2)ccn1,-5.62% [at 172 µM],–,–
CC1=Nc2cc(C(=O)NCc3ccc(C)cc3)ccc2Sc2ccc(Cl)cc21,–,31.6 µM (active),–
CC1=C[C@@H](CN2CCOCC2)[C@H](C(C)C)C[C@H]1Cc1nnc(-c2ccc([N+](=O)[O-])cc2)o1,–,39.8 µM (active),–
O=c1n(CCN2CCN([S+](=O)([O-])c3cccs3)CC2)nc2n1CCCC2,-2.54%,–,–
COCCNC(=O)C(C)[C@@H]1CC[C@@]2(C)CC[C@H](NC(=O)c3ccccc3)[C@@H](C)[C@@H]2[C@H]1O (some centres not stated),-10.3% [at 172 µM],–,–

SMILES,"activity change, negative = cytotoxicity",Potency,outcome
O=C1Nc2ccccc2CC12CCN(CC1CCCCC1)CC2,–,–,inactive
COc1ccc(C(=O)N2CCC(n3cc(-c4nc(C(C)C)no4)nn3)CC2)cc1F,-20.9%,–,–
O=C(c1ccccc1F)N1CCC2(CC1)C(=O)Nc1ccccc12,-0.773%,–,–
CSc1cccc(CN(C)C(=O)CC2COCCN2)c1 (configuration not stated),-17.4%,–,–
COc1ccc(CNC(=O)NCC(=O)N2CCCCCCNC(=O)CC2c2ccccc2)cc1 (configuration not stated),-3.82%,–,–
O=C(CC1Cc2ccccc2C1)N1CCN(CCO)CC(O)C1 (configuration not stated),-1.63%,–,–
O=C(NC1CCCCC1)C1CN(S(=O)(=O)c2cccc(Cl)c2)CC12CCOCC2 (configuration not stated),-15.6%,–,–
CCC(C)NC(=O)C1COC2(CCN(C(=O)CC(C)(C)C)CC2)N1C(=O)c1cccc(OC)c1 (configuration not stated),–,–,inactive
COc1ccccc1N1CCN(C(=O)C2CCCN(C(=O)c3ccccc3)CCC(=O)NCC2)CC1 (configuration not stated),–,–,inactive
CN(CC1CCOC1)S(=O)(=O)c1ccccc1C(F)(F)F (configuration not stated),-3.67%,–,–
CC(=O)c1c(C)nn(CC(=O)N2CCC(c3cc(C(C)C)n[nH]3)CC2)c1C,2.16%,–,–
Cc1ccc(C)c2c(=O)cc(CN3CCN(CCn4cncn4)CC3)[nH]c12,-24%,–,–
COc1ccccc1C(=O)N1CCN(c2cc(C(F)(F)F)ncn2)CC1,-26.2%,–,–
COCCOC1CCOC2(CCN(C(=O)C3(c4ccc(OC)cc4)CC3)CC2)C1 (configuration not stated),-9.05%,–,–
CC(Cn1cncn1)Nc1nc(-c2ccncc2)nc2c1cnn2C (configuration not stated),0.89%,–,–
O=C(O)[C@@H]1CN(C(=O)CCCn2cncn2)C[C@H]1c1ccc2c(c1)OCO2,2.24%,–,–
COc1ccc(C(=O)N2CCCC(n3cc(-c4nc(C5CC5)no4)nn3)C2)cc1 (configuration not stated),-16.6%,–,–
CC(C)(C)c1coc([C@@H]2COCCN2Cc2ccc(F)cc2)n1,-20.3% [at 172 µM],–,–
Cn1ncc2c(C(=O)NCc3ccc(C(F)(F)F)cc3)cc(C3C=C(C(F)(F)F)C=CC3)nc21 (configuration not stated),-19.9%,–,–
Cc1cc2nc3n(c(=O)c2n1CC(=O)Nc1cc(F)cc(F)c1)CCCC3,12.9%,–,–
O=C(C1CCOCC1)N1CCOC[C@H](Oc2ccccc2)C1,-1.74% [at 172 µM],–,–

SMILES,"activity change, negative = cytotoxicity",Potency,outcome
COc1ccc(CC(=O)NC2CCN(Cc3ccc(-c4ccccc4OC)cc3)C2)cc1 (configuration not stated),–,39.8 µM (active),–
CC1=C[C@@H](CNC(=O)C2CCCCC2)[C@H](C(C)C)C[C@H]1Cc1nc2ccc(F)cc2[nH]1,–,28.2 µM (active),–
Cn1nnc(-c2ccc(C(=O)N3CCC4(CCCO4)CC3)cc2)n1,-4.78%,–,–
COc1ccc(NC(=O)O[C@@H]2CO[C@H]3[C@@H]2OC[C@@H]3NC(=O)NC2CCCCC2)cc1,-27.6% [at 172 µM],–,–
O=C(c1cc(F)ccc1F)N1CCCC2(C1)NC(=O)N(Cc1ccccc1)C2=O (configuration not stated),-8.4%,–,–
CNC(=O)c1cc(C)nc2onc(C3CCN(C(=O)c4ccc(C(F)(F)F)cc4)C3)c12 (configuration not stated),-23.2%,–,–
O=C1NC2(CCN(C(=O)c3ccccn3)C2)Oc2ccccc21 (configuration not stated),-8.41% [at 172 µM],–,–
O=C(NCc1cccc(Cl)c1)c1ccc2nnc(Cc3ccc(Cl)cc3)n2c1,–,44.7 µM (active),–
COc1ccc(C(=O)N2CCc3n[nH]c(=O)n3CC2)cc1F,-2.48%,–,–
NC(=O)c1ccc(OC2CCN(C(=O)c3ccc(F)cc3)CC2)nc1,-29.6%,–,–
O=C(COc1ccc(NC(=O)C2CC2)cn1)NCc1ccc(F)cc1F,3.7%,–,–
O=C(Cc1cccc(F)c1)Nc1cnc(-c2cccnc2)nc1,-0.423%,–,–
COc1ccc(C(=O)N[C@@H]2CCC[C@@H]2C(=O)NCc2ccc3c(c2)OCO3)cc1,–,–,inactive
O=C(NCc1nnc2ccccn12)C1NCCc2[nH]cnc21 (configuration not stated),0.78%,–,–
CCN1C(=O)Cc2cc(C(=O)NCc3cc(OC)ccc3OC)ccc21,-17.2%,–,–
Cc1ccccc1N1Cc2c(NCC(C)(C)C)ncnc2N(C)CC1=O,-13.2%,–,–
Cc1cnc(CC2CCN(S(=O)(=O)c3ccc(C#N)cc3)C2)n1Cc1ccccc1 (configuration not stated),–,44.7 µM (active),–
Cc1nc(CCNS(=O)(=O)c2cccnc2)no1,-4.92%,–,–
CC(C)CN1CCOC[C@H](Oc2ccc(S(C)(=O)=O)cc2)C1,-15.6% [at 172 µM],–,–
CCOc1ccc(C(=O)N2CCCC(c3noc(COC)n3)C2)cc1 (configuration not stated),-5.23%,–,–
